# From PubChem BioAssay
# CCHFV vOTU inh = CCHFV vOTU protease inhibition. Pep-AMC fluorescence. inhibition, % at 11.5 µM. 0.55% of 370,000 active; note: 0% = vehicle wells with enzyme and 100% = no enzyme wells
# Mtb FBA inh = inhibits M. tuberculosis FBA enzyme | P9WQA3 | purified M. tuberculosis FBA, fluorescence read-out | inhibition, % at 1 µM | 2.3% of 360,000 active; in the data active = inhibition above about 27%;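 note: 0% = vehicle and 100% = reference inhibitor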
# Target sequence (P9WQA3 whole entry, looked up): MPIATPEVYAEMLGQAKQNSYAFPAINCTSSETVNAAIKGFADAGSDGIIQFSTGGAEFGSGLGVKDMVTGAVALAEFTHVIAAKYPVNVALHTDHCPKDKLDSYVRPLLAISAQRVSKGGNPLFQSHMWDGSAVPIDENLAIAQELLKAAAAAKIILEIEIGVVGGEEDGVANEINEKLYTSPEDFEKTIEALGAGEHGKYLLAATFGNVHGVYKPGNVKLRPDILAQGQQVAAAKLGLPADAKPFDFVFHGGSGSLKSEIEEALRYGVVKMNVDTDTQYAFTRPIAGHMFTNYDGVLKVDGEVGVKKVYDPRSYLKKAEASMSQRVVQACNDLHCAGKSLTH
# GDH-TPI inh = GDH-TPI coupled enzyme inhibition counter-screen; 1.2% of 360,000 active; inhibition, % at 4.8 µM; GDH-TPI coupled enzyme counterscreen, NADH absorbance; AID 588335;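 note: 0% = DMSO wells and 100% = wells lacking the enzyme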
# Vc quorum ag = quorum light induction in luxS cqsA deficient V. cholerae. AID 588436. V. cholerae BH1578 lux reporter, luminescence, 6 h. 0.16% of 350,000 active. activation, % at 18.7 µM; in the data active = activation mostly above about 9.7%, no sharp cut-off
# * marks the source's active call; other numbers are inactive results; i = inactive; nt = no result given; + = active, no number. In the library only some 3.9% were active in any assay of this set; here they are far more common. Cut-off read from the data, not from the text of the source, unless noted: active = inhibition above about 30%; inactive = the rest.
SMILES,CCHFV vOTU inh,Mtb FBA inh,GDH-TPI inh,Vc quorum ag
CCCCNc1c(-c2ccc(OC)c(SC(C)CC)c2)nc2cnccn12 (centres undefined),-2,15,13,0
O=C(O)c1cc(N/N=C/c2ccc(N3CCOCC3)cc2)ccc1Cl,2,2,69*,-4
CCOc1cc(N2CCOCC2)c(OCC)cc1NC(=O)COC(=O)c1c(C)noc1C,-1,-2,1,-3
C/C(=N\Nc1ccccc1)c1c(O)cc(C)oc1=O,4,-2,4,-1
CN(C)c1ccc(-c2nc3ccccc3n2C)cc1,-81,+,18,i
O=C(CSc1nc2ccccc2c(=O)n1CC1CCCO1)Nc1ccc(F)cc1 (centres undefined),6,0,5,-1
Cc1nn2c(c1-c1ccccc1)NC1=C(C(=O)CCC1)C2c1ccccc1 (centres undefined),-109,115*,33*,-3
CCOc1ccc(/C=C/c2nc(C#N)c(NCCCOC)o2)cc1,-29,12,20,i
O=C(NCCCN1CCOCC1)c1ccc2c(=O)n(Cc3cccc(Br)c3)c(=S)[nH]c2c1,nt,1,4,0
CCC1(C)Cc2ccccc2-c2nc(NN)[nH]c(=O)c21 (centres undefined),-15,25,16,i
Cc1c(N=Cc2c(O)n(CCc3ccc(F)cc3)c(=O)[nH]c2=O)c(=O)n(-c2ccccc2)n1C,10,-4,36*,-2
O=C(O)c1ccc(N(c2ccccc2)c2ccccc2)cc1,22,+,15,-1
COc1ccc(Nc2ncc3c(n2)CC(c2ccccc2)CC3=O)cc1 (centres undefined),-13,0,31*,0
CCC(CC)c1nnc(NC(=O)CCN2C(=O)c3ccccc3C2=O)s1,7,0,0,i
COc1ccc(/C=C(/NC(=O)c2ccccc2)C(=O)N/N=C/c2ccc3c(c2)OCO3)cc1OC,0,-4,65*,-2
Cc1cc(Cc2ccc(N)c(C)c2)ccc1N,0,-1,15,0
COc1cccc(C(=O)Nc2nnc(S(=O)(=O)Nc3cccc(C)c3)s2)c1,6,6,37*,i
CCC(CO)Nc1ccn2nc(-c3ccccc3)cc2n1 (centres undefined),-12,18,3,-4
CCCNC(=O)C1(C)CCCN(Cc2ccccc2C#N)C1 (centres undefined),-5,-2,0,-1
CC(=O)C1=C(C)N(Cc2ccc(F)cc2)C(=S)NC1c1ccccc1 (centres undefined),4,nt,nt,nt
Cc1ccc(NC(=O)COC(=O)CN2CCSC2=O)cc1Cl,1,0,2,i
CC(C)N1CC2(CC(c3ccccc3C(F)(F)F)=NO2)CN1C(=O)c1ccco1 (centres undefined),6,-3,-7,0
COc1ccc(/C=N\NC(=O)/C(=C\Nc2nccc(C)n2)NC(=O)c2ccccc2)cc1,11,0,63*,-2
O=C(N/N=C/c1ccc(-c2cccc(C(F)(F)F)c2)o1)c1ccccc1Br,6,2,54*,i
CC(C)(C)n1nnnc1C(CCc1ccccc1)N1CCC(n2c(=O)[nH]c3ccccc32)CC1 (centres undefined),11,0,nt,nt
SMILES,CCHFV vOTU inh,Mtb FBA inh,GDH-TPI inh,Vc quorum ag
c1ccn2c(c1)nc1c2nc2ccccn21,-309,+,17,0
COc1ccc(N2CC(C(=O)Nc3c4c(nn3-c3ccc(OC)cc3)CS(=O)(=O)C4)CC2=O)cc1 (centres undefined),-1,4,1,0
O=C(O)c1ccccc1-c1cc2ccccc2[nH]1,8,3,-3,0
CCCCCCC(=O)NC1CCCCN(C)C1=O (centres undefined),-6,nt,nt,nt
Cc1nc(CC(=O)c2ccc(O)c(C)c2O)cs1,16,-1,59*,i
COCCn1c(=N)c(S(=O)(=O)c2ccc(Br)cc2)cc2c(=O)n3ccccc3nc21,-6,5,3,0
COc1ccc(/C=N/Nc2ccc(C(=O)O)cc2)cc1OC,2,-2,47*,0
COc1ccc2[nH]c(C)c(C(=O)CN3CCN(C/C=C/c4ccccc4)CC3)c2c1,31*,-2,-6,i
CCC(=O)Nc1nc(C)nc(C)c1C(C)=O,-2,-1,-3,0
O=C(CS(=O)c1ccc(F)cc1)N1CCOCC1 (centres undefined),-5,-5,-1,i
CC(C)(C)c1ccc(OC(=O)Nc2ccc(O)c(C(=O)O)c2)cc1,0,80*,-2,0
COc1ccc(-c2[nH]c(-c3ccc(C(=O)O)cc3)nc2-c2ccccc2)cc1,-204,+,11,0
COC(=O)c1ccc(OCC(O)CN2CCc3cc(OC)c(OC)cc3C2c2ccccc2)cc1 (centres undefined),2,-1,-6,-1
O=c1c2ccccc2[se]n1-c1ccccc1,-1,-2,84*,0
COc1ccccc1/C=C\C(=O)NCC(=O)N/N=C/c1ccc(O)cc1O,-11,-2,36*,i
COCc1cc(=O)n2[nH]c(-c3cccc(Br)c3)cc2n1,2,9,-5,0
NS(=O)(=O)c1cc(C(=O)N=Nc2c(O)[nH]c3ccccc23)ccc1Cl,10,2,34*,0
COC(=O)N/N=C/c1cc(N=Nc2ccccc2)ccc1O,-6,-6,38*,0
Cc1ccc(C(=O)/C=C/Nc2ccccn2)cc1,-6,0,33*,0
C/C(=N\NC(=O)C(C)n1nc(C)c([N+](=O)[O-])c1C)c1ccccc1O (centres undefined),0,0,15,0
COc1ccc(/C=N/NC(=O)c2[nH]c3ccc(Br)cc3c2-c2ccccc2)c(C(=O)O)c1OC,4,7,39*,-1
COc1cc(/C=N/NC(=O)c2nnn(-c3nonc3N)c2-c2cccs2)ccc1O,14,4,47*,i
COc1ccc2nc(SC(C(=O)c3ccccc3)c3ccccc3)nc(C)c2c1 (centres undefined),-4,1,11,i
O=P(c1ccccc1)(c1ccccc1)c1nc(-c2ccccc2)oc1N1CCOCC1,-13,2,1,i
Clc1cccc(Sc2ccc(-c3ccccn3)s2)c1,-11,4,-6,-1
SMILES,CCHFV vOTU inh,Mtb FBA inh,GDH-TPI inh,Vc quorum ag
CN(C)c1ccc(C=NCC2(O)CCOC(C)(C)C2)cc1 (centres undefined),14,2,48*,i
COc1cc(NC(=O)c2cccs2)ccc1NC(=O)c1ccco1,14,2,35*,i
COc1ccc(-c2cc(=Nc3c(C)n(C)n(-c4ccccc4)c3=O)c3ccccc3o2)cc1,-351,+,17,i
CCCCc1cc(=O)oc2cc(OCC(=O)N3CCC(C(=O)O)(c4ccccc4)CC3)ccc12,-5,10,13,0
Cc1ccc(C2=N/C(=C\N3CCCCC3)C(=O)O2)cc1,16,-2,62*,i
CN=C1SC(CC(=O)Nc2ccccc2F)C(=O)N1/N=C/c1ccc(O)c(OC)c1 (centres undefined),28,3,52*,i
Cc1ccc(C)c(/C(O)=C2\C(=O)C(=O)N(Cc3cccnc3)C2c2cccnc2)c1 (centres undefined),10,-16,37*,i
CS(=O)(=O)N1CCN(c2ccccc2NC(=O)c2ccc(Br)o2)CC1,4,-2,11,-3
Cc1[nH][nH]c(=O)c1C(c1c(C)[nH][nH]c1=O)c1cn(Cc2ccc(F)cc2)c2ccccc12,nt,-7,22,0
